In PubChem BioAssay (NCI):
The panel holds about 83,000 compounds, 20% with a hit somewhere; the sample as a whole holds those more often.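 48-hour exposure, single concentration, 96-well plates; percent growth endpoint where 0 means no net growth. Active: below 10.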 Unmarked numbers belong to inactive results. Active and inactive are the calls of the source.

Key:
Experiment in all cases: NCI-60 one-dose screen, 48 h (100 = growth as untreated, 0 = no growth, -100 = all killed)
786-0 renal = conditions: 10 µM unless noted
DU-145 prostate = conditions: 10 µM unless noted
MDA-MB-231 breast = conditions: 10 µM unless noted
SF-268 CNS = conditions: 10 µM unless noted
SF-539 CNS = conditions: 10 µM unless noted
UACC-257 melanoma = conditions: 10 µM unless noted
HCT-15 colon = conditions: 10 µM
SNB-19 CNS = conditions: 10 µM unless noted
PC-3 prostate = conditions: 10 µM unless noted
UACC-62 melanoma = conditions: 10 µM unless noted
LOX IMVI melanoma = conditions: 10 µM unless noted
SK-MEL-28 melanoma = conditions: 10 µM unless noted
SN12C renal = conditions: 10 µM unless noted
MOLT-4 leukemia = conditions: 10 µM
OVCAR-8 ovarian = conditions: 10 µM unless noted
OVCAR-3 ovarian = conditions: 10 µM unless noted
MDA-MB-435 melanoma = conditions: 10 µM unless noted
SW-620 colon = conditions: 10 µM unless noted
MCF7 breast = conditions: 10 µM unless noted
KM12 colon = conditions: 10 µM unless noted

Structure (SMILES)	growth (786-0 renal)	growth (DU-145 prostate)	growth (MDA-MB-231 breast)	growth (SF-268 CNS)	growth (SF-539 CNS)	growth (UACC-257 melanoma)	growth (HCT-15 colon)	growth (SNB-19 CNS)	growth (PC-3 prostate)	growth (UACC-62 melanoma)	growth (LOX IMVI melanoma)	growth (SK-MEL-28 melanoma)	growth (SN12C renal)	growth (MOLT-4 leukemia)	growth (OVCAR-8 ovarian)	growth (OVCAR-3 ovarian)	growth (MDA-MB-435 melanoma)	growth (SW-620 colon)	growth (MCF7 breast)	growth (KM12 colon)
CSc1ccccc1NP1(=O)OCC(C)([N+](=O)[O-])CO1 (stereo not drawn)	113%	109%	105%	105%	91.4%	106%	93.1%	97.1%	98%	101%	97.3%	98.6%	98%	94.4%	98%	107%	107%	101%	98.1%	104%
CCN1CC2(CN(CC)C1=S)C(=O)NC(=O)NC2=O	90.3%	97.6%	110%	95.1%	107%	94.7%	99.9%	107%	85.7%	101%	103%	105%	107%	107%	101%	107%	103%	97.4%	92.5%	94.1%
COc1ccc(CN2CCN(Cc3ccccc3)CC2)c(O)c1	95%	97.4%	104%	100%	117%	105%	99.2%	104%	86.2%	96.2%	92.1%	115%	91.2%	83.7%	98.2%	81.1%	103%	98.5%	99.7%	100%
N#C[Se]CCCNS(=O)(=O)C1CC2C=CC1C2 (stereo not drawn)	-87.4% (active)	-68% (active)	-71.8% (active)	-55.7% (active)	-77.9% (active)	-55.3% (active)	-1.27% (active)	-42.3% (active)	-19.2% (active)	-54.1% (active)	-76.8% (active)	-15.3% (active)	-25.6% (active)	5.9% (active)	-27.1% (active)	-63.6% (active)	-41.2% (active)	1.26% (active)	2.16% (active)	-5.35% (active)
n1nc(-c2nonc2-c2nn[nH]n2)n[nH]1	99%	103%	105%	122%	115%	100%	106%	105%	102%	107%	103%	106%	102%	110%	109%	150%	97.7%	107%	101%	118%
CC(=O)O[C@H]1C[C@H](O[C@H]2[C@@H](O)C[C@H](O[C@H]3[C@@H](O)C[C@H](O[C@H]4CC[C@@]5(C)C(CCC6C5C[C@@H](O)[C@]5(C)[C@@H](C7=CC(=O)OC7)CC[C@]65O)C4)O[C@@H]3C)O[C@@H]2C)O[C@H](C)[C@H]1O[C@@H]1O[C@H](CO)[C@@H](O)[C@H](O)[C@H]1O (stereo partly drawn)	-91.2% (active)	-100% (active)	-46.2% (active)	-100% (active)	-88% (active)	-100% (active)	-79.1% (active)	-100% (active)	-6.71% (active)	-94.3% (active)	-97.4% (active)	-70.5% (active)	-38.9% (active)	-32.1% (active)	-92.6% (active)	-100% (active)	-97.9% (active)	-90.5% (active)	-53% (active)	-100% (active)
NCCc1cc(O)c(O)cc1O	99.9%	112%	94.4%	104%		102%	97.6%	100%	82.3%		101%	114%	89.1%	86.5%	97.8%	111%	108%	109%	105%	96.8%
ClCCN(CCCl)c1nc(Cl)c(C2CC(c3ccc(Cl)cc3)=NN2c2cc(Cl)cc(Cl)c2)s1 (stereo not drawn)	103%	116%	107%	102%	118%	94.4%	105%	88.1%	93.6%	82.7%	106%	121%	92%	95%	99.1%	108%	103%	99.2%	95.1%	108%
